PNC assembly inh – blocks assembly of the perinucleolar compartment; PC3M PTB-GFP, PNC prevalence imaging, 16 h; stronger effect = lower value; activity change (PNC), negative = inhibition, % at 10 µM; hit rate 3.1% among 140,000; AID 2417;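 active means readout at or below -70, meaning at least 70% loss of cells showing the perinucleolar compartment, a nuclear body marking cancer cells; inconclusive means readout between -30 and a set limit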;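 further: plate controls were DMSO wells for no effect and camptothecin positive control wells for full effect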
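Read-out is percentage of cells bearing a perinucleolar compartment, from automated 20x imaging of fixed, Hoechst-stained PC3M PTB-GFP cells. Cells were seeded 4 h, then exposed 16 h to compound (23 nl of library stock) in duplicate plates.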
LMNA splice mod – changes lamin A minigene splicing in HeLa cells; HeLa LMNA splicing GFP/RFP minigene ratio, 48 h; Potency, µM (titrated, usually from 46.1 µM), without a hit: at the top dose ratio change, negative = inhibition, most hits filed as inhibitors; hit rate 0.01% among 200,000; AID 1487; active means well fitted inhibition curve with a large enough effect in the signal ratio, with a control signal flat, not every such curve was filed as active; inconclusive means small, poorly fitted or top-dose-only effect, or effect the other way, or a change in a side signal; the % refers to the signal ratio; further: potency means the concentration at half of the fitted maximal effect
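S3 HeLa stable clones carrying a lamin A-EGFP splicing minigene plus DsRed2 were seeded at 600 cells/well in Opti-MEM with 2% FBS, pin-dosed and incubated 48 h at 37°C. Acumen cytometry (488 nm) gave the GFP/RFP total-intensity ratio.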
HPGD block – HPGD (human) dehydrogenase inhibition; purified HPGD, NADH fluorescence kinetic, PGE2 substrate; AID 894; Potency, µM, without a hit: top-dose activity change, negative = inhibition, most hits filed as inhibitors; P15428; hit rate 4.3% among 150,000; further: potency means the concentration at half of the fitted maximal effect
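20 nM HPGD preincubated 15 min at room temperature with compound in 50 mM Tris-HCl pH 8, 0.01% Tween 20. Started with 1 mM NAD+ and 30 uM prostaglandin E2; NADH fluorescence (360/450 nm) read 5 times over 30-s intervals, last minus first.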
12-hLO inh – inhibitors of human 12-lipoxygenase (ALOX12). purified 12-hLO, xylenol orange hydroperoxide absorbance. Potency, µM (top dose mostly 57.1 µM), for the others: at the top dose activity change, negative = inhibition, usual class: inhibitors. hit rate 0.12% among 150,000. AID 1452; active means well fitted inhibition curve with a large enough effect; inconclusive means small, poorly fitted or top-dose-only effect; further: potency means the concentration at half of the fitted maximal effect; nearly all actives have a fitted effect of over 55% in size
Target sequence (P18054 whole entry, looked up): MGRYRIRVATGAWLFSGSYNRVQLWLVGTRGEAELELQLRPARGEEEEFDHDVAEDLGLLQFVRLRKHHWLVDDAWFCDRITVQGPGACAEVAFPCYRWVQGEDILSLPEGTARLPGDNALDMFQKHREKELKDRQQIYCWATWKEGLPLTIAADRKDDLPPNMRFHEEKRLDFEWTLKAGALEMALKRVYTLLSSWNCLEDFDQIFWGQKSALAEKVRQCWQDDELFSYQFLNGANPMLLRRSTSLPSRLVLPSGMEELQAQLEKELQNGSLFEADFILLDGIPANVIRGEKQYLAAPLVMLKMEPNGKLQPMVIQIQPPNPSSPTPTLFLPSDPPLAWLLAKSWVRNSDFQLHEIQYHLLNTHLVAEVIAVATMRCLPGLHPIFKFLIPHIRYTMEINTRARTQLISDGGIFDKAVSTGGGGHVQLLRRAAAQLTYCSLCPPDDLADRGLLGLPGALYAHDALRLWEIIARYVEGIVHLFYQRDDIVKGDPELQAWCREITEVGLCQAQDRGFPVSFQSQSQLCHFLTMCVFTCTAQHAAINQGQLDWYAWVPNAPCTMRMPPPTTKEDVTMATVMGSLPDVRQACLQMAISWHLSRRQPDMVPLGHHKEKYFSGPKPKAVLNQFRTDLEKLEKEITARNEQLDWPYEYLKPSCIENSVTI
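Hydroperoxide formation by human 12-lipoxygenase from 40 uM arachidonic acid was followed colorimetrically via ferric-xylenol orange complex, using the 573/405 nm absorbance ratio. Enzyme concentration was 150 nM, with 30 min reaction at room temperature.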
ALDH1A1 inh – blocks purified human ALDH1A1 activity; P00352; Purified ALDH1A1, NADH fluorescence, propionaldehyde substrate; Potency, µM (top dose mostly 75.3 µM), for inactives: at the highest dose activity, negative = inhibition, most hits filed as inhibitors; hit rate 7.3% among 220,000;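 further: potency means the concentration at half of the fitted maximal effect; plate controls were no enzyme wells and a reference inhibitor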
An asterisk follows results filed as active; ? = inconclusive; / = no result given; [ ] = dose if it differs, or a comment. Hits are enriched below; roughly 10% of the tested compounds scored in any of these assays. Unless noted, the call rests on the fitted dose curve; in most records, active means well fitted inhibition curve with a large enough effect (not every such curve was filed as active); inconclusive means small, poorly fitted or top-dose-only effect, or another doubt; inactive means no such curve, though single readings can be large or run the other way. Unless noted, on the % scale 0 is the no-effect control and ±100 the full control effect.

SMILES	PNC assembly inh	LMNA splice mod	HPGD block	12-hLO inh	ALDH1A1 inh
CCN(CC)c1ccc(NC(=O)c2nc3nc(C)cc(C(F)F)n3n2)cc1	20	-9%	22µM*	2%	11µM*
COc1ccc(OC)c(-c2c3cc(O)c(=O)cc-3oc3cc(O)c(O)cc23)c1	-6	?	14µM*	?	?
COC(=O)c1cc(OC)c(OC)cc1NC(=O)Nc1cccc(C(C)=O)c1	/	?	/	/	-8%
COC(=O)c1ccc(C(NC(=O)OCc2ccccc2)/C(F)=C/[C@@H](C)C(=O)NCCO)cc1 (stereo partly specified)	/	/	-2%	1%	0%
O=C(NCc1ccco1)c1ccc(COc2cc(Cl)ccc2Cl)cc1	-2	?	18µM*	-5%	4%
Cc1cc([N+](=O)[O-])nn1CCCC(=O)Nc1sc2c(c1C(N)=O)CCCC2	-3	-4%	4.5µM*	1%	7%
Cc1cc(C)nc(/N=C2\NC(=O)CC(C(=O)O)N2c2ccc(Oc3ccccc3)cc2)n1 (stereo unspecified)	?	1%	13µM*	2%	-5%
O=C(Nc1cccnc1)c1ccc(N2CCCC2)c([N+](=O)[O-])c1	/	?	/	/	7.9µM*
CC(=O)N1CCC2(CCN(Cc3nccs3)CC2)CC1	/	/	-5%	-1%	1%
Cc1ccc(N(CCCCN2C(=O)c3ccccc3C2=O)C(=O)c2cccc([N+](=O)[O-])c2)cc1	9	19%	-8%	-2%	?
Cc1nn(CCC(=O)Nc2ccc(Cl)cc2)c(C)c1S(=O)(=O)N1CCCCC1	/	11%[46 µM]	/	/	/
O=C(c1cc(-c2ccccc2)on1)N1CCCc2ccccc21	/	/	/	/	14µM*
NC(=O)c1c(NC(=O)c2cnccn2)sc2c1CCCC2	/	/	/	/	20µM*
CCC(C)Sc1nc2c(c(=O)[nH]c(=O)n2C)n1Cc1ccccc1Cl (stereo unspecified)	2	-4%	-7%	-2%	1.3µM*
COc1ccc(-c2noc(C3CC(=O)N(c4ccc(C)c(F)c4)C3)n2)c(OC)c1 (stereo unspecified)	/	-7%[46 µM]	/	/	/
COC(=O)c1cccnc1NC(=S)NNC(=O)c1ccccc1	-1	2%	25µM*	12%	?
CNC(=S)NC1CC2CCC(C1)N2Cc1ccccc1 (stereo unspecified)	-18	12%	-7%	-3%	11%
CCOC(=O)c1ccc(OCC2c3cc(OC)c(OC)cc3CCN2C(=O)Cc2ccc(OC)c(OC)c2)cc1 (stereo unspecified)	/	-13%[46 µM]	/	/	/
Cc1cc(C)cc(OCc2ccc(C(=O)O)o2)c1	?	12%	-3%	2%	11%
CCc1ccc(CN(Cc2ccco2)c2cnc(S(C)(=O)=O)nc2C(=O)Nc2cccc(C)c2)cc1	/	-12%[46 µM]	/	/	/
Cc1cc(/C=C2/SC(=O)NC2=O)c(C)n1-c1ccc(N2CCOCC2)cc1	?	?	8.9µM*	-1%	-8%
Cc1nc(NC(=O)CC(C)C)sc1-c1csc(Nc2ccc(Cl)cc2)n1	50	9%[0.0737 µM]	?	-3%	?
CC1=NN(c2ccccc2)C(=O)/C1=C\c1cn(CCC#N)nc1-c1ccc(Cl)cc1	13	-17%	-17%	0%	-5%
CN(C)c1ccc(N=Cc2ccco2)cc1	-22	?	-29%	?	5µM*
COc1ccc(NC(=O)N(CCC(C)C)C(C)c2ccccn2)c(OC)c1 (stereo unspecified)	18	1%	-17%	-1%	14µM*
SMILES	PNC assembly inh	LMNA splice mod	HPGD block	12-hLO inh	ALDH1A1 inh
NCC1CCCCC1CC(=O)O (stereo unspecified)	/	/	-5%	-1%	12%
CC(=O)Nc1ccc(C(=O)CCl)cc1	/	/	-12%	-2%	0.045µM*
COc1ccc(C(=O)O)c(O)c1OC	/	6%	-7%	-2%	-2%
CCN1C(=O)c2cccc3c(S(=O)(=O)Nc4ccncc4)ccc1c23	14	-18%	?	-3%	?
Cc1cc(NC(=O)CSc2nnc3c(C)cc4c(C)ccc(C)c4n23)no1	-14	?	-18%	-3%	0%
COc1c(O)c(O)cc2c1oc1c3cc(C)ccc3oc(=O)c21	/	/	14µM*	?	-8%
COc1ccc(CN2C(=O)/C(=C/c3ccncc3)SC2=S)cc1	?	?	-20%	4%	10µM*

High-throughput results: PubChem, National Center for Advancing Translational Sciences (NCATS)
